Measured values from the supplement of paper PMC7335073.
The full ranking holds about 4,100 sequences; the median of “relative CpG methylation activity (normalised to average over all NNNCGNNN flanks)” is about 0.94, and the highest 2% start at about 1.9. The full list was thinned out, with the highest values kept by preference.

These sequences were tested against DNMT3B catalytic domain (mouse) (UniProt O88509) (assay: relative CpG methylation activity (normalised to average over all NNNCGNNN flanks) (relative (1 = mean)); higher = more methylation of the central CpG). Details: system: in vitro, murine catalytic domain; CpG state: hemimethylated substrate pool; residues: 558-859.
Procedure: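 Deep enzymology: a pool of dsDNA substrates with a central CpG flanked by 10 random nucleotides on each side was methylated by the murine DNMT3A or DNMT3B catalytic domain (0.8 mM SAM, 37 °C, 60 min). Methylation was then read out by hairpin ligation, bisulfite conversion and NGS. Values are the average methylation of each NNNCGNNN context (±3 flanks; the outer flanks are random and averaged over), normalised to the overall mean, so 1 = average activity.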

Chain of DNMT3B catalytic domain (mouse) (O88509 558-859): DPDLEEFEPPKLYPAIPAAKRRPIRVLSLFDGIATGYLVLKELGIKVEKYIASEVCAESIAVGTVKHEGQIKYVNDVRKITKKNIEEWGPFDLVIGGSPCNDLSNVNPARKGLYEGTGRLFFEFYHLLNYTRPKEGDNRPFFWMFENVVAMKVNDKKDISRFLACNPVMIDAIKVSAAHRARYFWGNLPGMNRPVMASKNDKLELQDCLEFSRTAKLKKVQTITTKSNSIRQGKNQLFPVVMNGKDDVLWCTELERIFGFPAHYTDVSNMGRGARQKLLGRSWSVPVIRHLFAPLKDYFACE

Sequence | relative CpG methylation activity
TTACGATA | 1.94
CTGCGGCC | 1.22
GTCCGTCT | 0.827
CTACGAAG | 1.6
GTTCGATC | 1.3
GAACGGCA | 1.84
ACACGCTG | 1.11
TTCCGAAG | 1.32
CCACGGCG | 1.86
TTCCGATG | 1.47
CTACGGGG | 1.9
TCCCGTTA | 0.532
TTACGAGG | 1.8
GTGCGAAA | 1.05
GACCGGCT | 1.19
CTTCGGGC | 2.18
CATCGGCT | 1.78
GAGCGTAT | 0.648
GTGCGTCA | 0.799
TACCGTGT | 0.198
CTCCGAGA | 1.73
ATCCGGTT | 1.46

Sequence | relative CpG methylation activity
ATACGGAA | 1.32
TAACGATA | 1.81
ACGCGTGG | 0.317
GGCCGCGC | 0.361
TTCCGGGC | 1.7
ATACGGTA | 1.64
TACCGCTG | 0.389
CAACGAGA | 1.94
GTTCGGGC | 1.53
TTCCGGCT | 1.61
AGTCGGCA | 2.11
TTACGATG | 1.53
CCCCGAGA | 1.68
TCTCGGCC | 1.96
CAACGGGA | 1.82
GCCCGGCT | 1.4
CTCCGGCC | 1.94
TCGCGGAC | 0.818
CTCCGAGC | 2.06
CTCCGGGC | 2.05
TGACGGAT | 0.829
ATTCGGCG | 1.77

Sequence | relative CpG methylation activity
CAGCGACA | 0.777
AAACGGCA | 1.91
AATCGGCA | 1.74
GTGCGCGT | 0.649
TTACGTCC | 1.93
TTACGAAC | 1.96
CTACGGCA | 2.23
TTACGAGT | 1.74
TCTCGAGC | 1.53
AAACGCGC | 1.46
ATACGGAC | 1.59
TTCCGGCC | 1.67
AAACGGCC | 1.76
ACACGGGC | 1.54
TCTCGAGT | 1.45
GACCGCAA | 0.281
CCCCGTTA | 0.69
TTACGGTC | 2.02
CGCCGGTC | 1.23
GCCCGACG | 1.16
CTACGGAG | 1.52
TCCCGGCT | 1.95

Sequence | relative CpG methylation activity
GCACGGCA | 1.79
GTGCGGGT | 1.3
TCACGGCC | 1.74
TATCGGAT | 1.18
ATCCGCCG | 0.929
TTGCGGCT | 1.95
TTCCGAAT | 1.58
CCTCGGAC | 1.14
TTCCGGTT | 2.2
AGACGGCC | 1.71
TGACGGCA | 1.53
GTACGGTG | 1.48
GCTCGATG | 1
GTTCGTGA | 0.411
ATTCGGGC | 1.72
TACCGCGG | 0.374
CACCGGCC | 1.34
TTTCGATA | 1.81
ATACGAGC | 1.87
ACACGGCC | 1.94
GGCCGACT | 0.91
GCTCGTCA | 0.561

Sequence | relative CpG methylation activity
TGTCGCCC | 0.734
ACCCGAGC | 1.75
GTTCGGTC | 1.15
ACCCGGTT | 1.29
CTACGACT | 1.92
CGACGTAA | 0.604
CTACGAGC | 2.12
CTGCGTCA | 0.944
TCCCGAGG | 1.3
ACTCGGCA | 1.42
CCTCGGTT | 1.13
CCCCGGCT | 2.05
GCACGTGG | 0.497
GTCCGATG | 1.16
GTACGGGC | 1.63
TTACGGAC | 1.85
TTGCGGCC | 1.43
TTCCGGCG | 2.04
CGGCGAAG | 0.694
ATCCGAGA | 1.4
ATACGGAG | 1.21
GTTCGCAA | 0.436
